We go through five molecules from PubChem BioAssay.

Active and inactive are the calls of the source.

Assay [1] in a line: small molecules captured by biotinylated probe aFSTL3 – biochemical, small-molecule microarray, fluorescence 635/667, stem cell growth factor project, primary screen (AID 1064).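 Further: measures binding of the biotinylated anti-FSTL3 antibody to printed compounds.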 The following applies: higher = more signal.
Assay [2] is described as follows: binders from COS7 lysate, DM2A8 probe, primary screen, torsin A project, cell lysate, small-molecule microarray, fluorescence 635/667 (AID 1065). To be noted: higher = more signal, COS7 lysate expressing mutant human TOR1A.
Assay [3] can be described thus: small molecules captured by biotinylated probe aFGF2 – biochemical, small-molecule microarray, fluorescence 635/667, stem cell growth factor project, primary screen (AID 1067).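 Further: measures binding of biotinylated aFGF2 protein to printed compounds on slides; z-score merges feature fluorescence and signal-to-noise across triplicate slides.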 To be noted: higher = more signal.
The nature of assay [4]: small molecules captured by biotinylated probe aFGF10 – biochemical, small-molecule microarray, fluorescence 635/667, stem cell growth factor project, primary screen (AID 1071).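 Further: score merges 667 nm spot intensity and signal to noise from triplicate slides.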 The following applies: higher = more signal.
The target in assay [5] is Neurogenic locus notch homolog protein 2 (Homo sapiens) (UniProt Q04721). The experiment in a line: small molecules binding Notch2 protein – biochemical, small-molecule microarray, 635 nm fluorescence, stem cell growth factors, primary screen (AID 1073). To be noted: higher = more signal.
Assay [6] deals with Pro-neuregulin-1, membrane-bound isoform (Homo sapiens) (UniProt Q02297). In words: small molecules binding neuregulin-1 protein – biochemical, small-molecule microarray, fluorescence 635/667, psychiatric disease protein project, primary screen (AID 1075).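 Further: score combines 667 nm spot fluorescence with signal to noise.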 To be noted: NRG1 binding, 635 nm fluorescence, higher = more signal.
In assay [7] the test system is Neuregulin-1 EGF-like domain. In words: small molecules binding NRG1 EGF domain – biochemical, small-molecule microarray, 635 nm fluorescence, primary screen (AID 1081).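 Further: binding of the protein to compounds printed on small-molecule microarray slides.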 The following applies: higher = more signal.
The nature of assay [8]: FRG1 expression reporter modulators in myotubes – cell-based, C2C12 myotubes, firefly/Renilla luciferase, luminescence, FRG1 inhibition for FSHD, primary screen (AID 1084). The following applies: FRG1 promoter luciferase, higher = more signal, called active from +8 up or from −8 down.
Assay [9] is described as follows: small molecules captured by biotinylated probe aFST – biochemical, small-molecule microarray, fluorescence 635/667, stem cell growth factor project, primary screen (AID 1086).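 Further: score merges 667 nm fluorescence with signal-to-noise of each printed compound spot.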 The following applies: higher = more signal.
A short description of assay [10]: binders of probe aHhip on microarray, primary screen, stem cell growth factor project, biochemical, small-molecule microarray, fluorescence 635/667 (AID 1087).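 Further: score merges spot fluorescence at 667nm with spot signal to noise ratio.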 The following applies: higher = more signal.
Assay [11] has as its system PRMT1 (protein arginine N-methyltransferase 1). In words: small molecules binding arginine methyltransferase PRMT1 – biochemical, small-molecule microarray, 635 nm fluorescence, primary screen (AID 1088).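 Further: binding of Prmt1 protein to compounds spotted on small-molecule microarray slides.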 To be noted: higher = more signal.
Assay [12] is described as follows: growth effects on S. cerevisiae YJM789 – YJM789 clinical isolate, OD600, 24 h, basal, primary screen (AID 1089).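 Further: growth of clinical yeast isolate S. cerevisiae YJM 789 seeded 1000 cells per well; test concentration not given here.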 The following applies: higher = more signal, called active from +8 up or from −8 down.
Assay [13] is described as follows: S. pombe growth modifiers, basal conditions – strain 972, OD600, 24 h, no modulator, primary screen (AID 1090).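 Further: basal condition with compound alone and no growth modifier present; test concentration not given here.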 To be noted: S. pombe 972 growth, higher = more signal, called active from +8 up or from −8 down.
Assay [14] can be described thus: budding yeast growth modifiers under rapamycin – strain BY4716, OD600, 96 h, primary screen (AID 1091). Further: test concentration not given here. To be noted: S. cerevisiae BY4716 + rapamycin, higher = more signal, called active from +8 up or from −8 down.
Assay [15] concerns the target Torsin-1A-interacting protein 2 (Homo sapiens) (UniProt Q8NFQ8). The experiment in a line: small molecules binding lysate-expressed LULL1 – cell lysate, human LULL1 lysate, 635/667 nm fluorescence, primary screen (AID 1092).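 Further: score merges per-feature 667 nm fluorescence with signal-to-noise.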 The following applies: small-molecule microarray, hLULL1 lysate binding, 635 nm fluorescence; higher = more signal.
Assay [16] in a line: optical density change of DRC41 E. coli – strain DRC41, OD650, 24 h, E. coli filamentation project, primary screen (AID 1093).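 Further: MC1000 strain lacking acrAB efflux and sulA so SOS filamentation is blocked; test concentration not given here.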 The following applies: E. coli DRC41 growth, higher = more signal, called active from +8 up or from −8 down.
A short description of assay [17]: probe aLefty2 binding to arrayed compounds – biochemical, biotinylated probe, 635/667 nm fluorescence, primary screen (AID 1094).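 Further: score merges spot fluorescence near 667 nm with spot signal-to-noise ratio.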 To be noted: small-molecule microarray, higher = more signal.
For assay [18], the system named is Noggin (protein binding on small-molecule microarray). In words: small molecules binding Noggin protein – biochemical, 635/667 nm fluorescence, primary screen (AID 1095).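 Further: score merges 667 nm feature fluorescence with signal to noise over triplicate slides.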 To be noted: 635 nm fluorescence, higher = more signal.
The target of assay [19] is Neurogenic locus notch homolog protein 3 (Homo sapiens) (UniProt Q9UM47). The experiment in a line: small molecules binding NOTCH3 protein – biochemical, 635/667 nm fluorescence, primary screen (AID 1096). The following applies: small-molecule microarray, 635 nm fluorescence, higher = more signal.
The nature of assay [20]: probe aEGFR binding to arrayed compounds – biochemical, biotinylated probe, 635/667 nm fluorescence, primary screen (AID 1097).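 Further: probe is a biotinylated anti-EGFR antibody binding compounds printed on slides; score combines fluorescence near 667 nm and signal to noise of each spot.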 The following applies: small-molecule microarray, higher = more signal.

Chain of Neurogenic locus notch homolog protein 2 (Homo sapiens) (Q04721 whole entry, looked up, canonical isoform): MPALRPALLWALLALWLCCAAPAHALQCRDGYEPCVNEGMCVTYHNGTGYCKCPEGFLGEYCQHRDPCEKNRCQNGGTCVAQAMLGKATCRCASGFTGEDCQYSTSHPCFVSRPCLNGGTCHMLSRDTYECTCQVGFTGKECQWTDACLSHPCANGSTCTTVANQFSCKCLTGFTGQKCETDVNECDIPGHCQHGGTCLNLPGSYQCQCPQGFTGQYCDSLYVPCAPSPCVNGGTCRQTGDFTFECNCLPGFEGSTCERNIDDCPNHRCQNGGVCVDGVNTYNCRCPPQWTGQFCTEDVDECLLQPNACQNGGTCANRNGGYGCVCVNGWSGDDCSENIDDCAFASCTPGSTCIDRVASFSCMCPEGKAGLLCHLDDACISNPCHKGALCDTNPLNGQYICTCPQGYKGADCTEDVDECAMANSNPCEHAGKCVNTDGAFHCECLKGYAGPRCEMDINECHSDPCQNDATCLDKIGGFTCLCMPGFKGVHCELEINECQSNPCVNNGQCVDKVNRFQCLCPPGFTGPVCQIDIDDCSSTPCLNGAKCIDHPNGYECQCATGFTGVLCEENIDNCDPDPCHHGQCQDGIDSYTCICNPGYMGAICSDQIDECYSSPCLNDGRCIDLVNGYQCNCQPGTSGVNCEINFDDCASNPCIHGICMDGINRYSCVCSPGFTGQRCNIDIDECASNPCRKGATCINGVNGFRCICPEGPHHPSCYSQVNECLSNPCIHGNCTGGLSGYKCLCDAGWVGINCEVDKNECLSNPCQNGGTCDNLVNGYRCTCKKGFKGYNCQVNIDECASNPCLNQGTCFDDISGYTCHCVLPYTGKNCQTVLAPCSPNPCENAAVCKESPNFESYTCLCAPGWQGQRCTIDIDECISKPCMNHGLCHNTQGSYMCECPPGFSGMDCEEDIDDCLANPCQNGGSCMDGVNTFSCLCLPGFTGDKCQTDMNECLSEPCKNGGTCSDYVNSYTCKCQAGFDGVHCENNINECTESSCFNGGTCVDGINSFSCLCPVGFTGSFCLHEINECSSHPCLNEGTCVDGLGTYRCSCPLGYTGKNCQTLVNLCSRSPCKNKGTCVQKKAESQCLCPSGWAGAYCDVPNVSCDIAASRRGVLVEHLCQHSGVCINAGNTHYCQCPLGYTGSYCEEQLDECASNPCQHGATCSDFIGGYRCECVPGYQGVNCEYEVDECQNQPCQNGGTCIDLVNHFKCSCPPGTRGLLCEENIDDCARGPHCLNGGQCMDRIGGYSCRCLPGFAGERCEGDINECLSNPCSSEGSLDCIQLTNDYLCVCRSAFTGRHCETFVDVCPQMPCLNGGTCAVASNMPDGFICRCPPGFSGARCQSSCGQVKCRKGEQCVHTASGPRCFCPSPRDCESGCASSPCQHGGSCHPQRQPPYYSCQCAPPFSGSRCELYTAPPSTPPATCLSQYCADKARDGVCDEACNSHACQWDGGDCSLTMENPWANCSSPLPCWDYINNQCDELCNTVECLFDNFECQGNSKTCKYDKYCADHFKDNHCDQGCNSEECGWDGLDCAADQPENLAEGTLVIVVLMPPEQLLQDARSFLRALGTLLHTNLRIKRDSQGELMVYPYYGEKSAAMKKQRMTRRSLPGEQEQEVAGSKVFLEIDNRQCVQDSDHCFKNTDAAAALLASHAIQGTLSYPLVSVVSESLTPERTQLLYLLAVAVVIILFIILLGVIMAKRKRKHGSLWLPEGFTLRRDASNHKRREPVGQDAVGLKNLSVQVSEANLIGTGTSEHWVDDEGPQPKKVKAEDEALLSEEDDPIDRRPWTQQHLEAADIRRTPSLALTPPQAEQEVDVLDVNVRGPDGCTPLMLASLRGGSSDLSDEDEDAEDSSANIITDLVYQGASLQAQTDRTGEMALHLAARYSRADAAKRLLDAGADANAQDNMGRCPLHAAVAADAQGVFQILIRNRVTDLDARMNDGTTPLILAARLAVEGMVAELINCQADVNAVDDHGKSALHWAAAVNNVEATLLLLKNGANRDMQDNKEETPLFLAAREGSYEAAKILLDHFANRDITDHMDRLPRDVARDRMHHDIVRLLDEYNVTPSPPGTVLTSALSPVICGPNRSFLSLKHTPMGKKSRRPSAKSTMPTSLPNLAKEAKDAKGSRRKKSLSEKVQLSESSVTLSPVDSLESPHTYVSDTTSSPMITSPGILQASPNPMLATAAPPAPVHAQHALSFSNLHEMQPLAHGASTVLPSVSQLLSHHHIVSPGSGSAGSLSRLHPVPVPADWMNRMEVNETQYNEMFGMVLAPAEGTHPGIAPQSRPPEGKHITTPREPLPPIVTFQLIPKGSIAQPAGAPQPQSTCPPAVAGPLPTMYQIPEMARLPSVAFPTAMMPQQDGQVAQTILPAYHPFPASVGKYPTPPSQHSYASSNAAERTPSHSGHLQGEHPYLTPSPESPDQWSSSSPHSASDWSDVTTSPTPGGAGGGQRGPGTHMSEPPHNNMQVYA
Chain of Torsin-1A-interacting protein 2 (Homo sapiens) (Q8NFQ8 whole entry, looked up): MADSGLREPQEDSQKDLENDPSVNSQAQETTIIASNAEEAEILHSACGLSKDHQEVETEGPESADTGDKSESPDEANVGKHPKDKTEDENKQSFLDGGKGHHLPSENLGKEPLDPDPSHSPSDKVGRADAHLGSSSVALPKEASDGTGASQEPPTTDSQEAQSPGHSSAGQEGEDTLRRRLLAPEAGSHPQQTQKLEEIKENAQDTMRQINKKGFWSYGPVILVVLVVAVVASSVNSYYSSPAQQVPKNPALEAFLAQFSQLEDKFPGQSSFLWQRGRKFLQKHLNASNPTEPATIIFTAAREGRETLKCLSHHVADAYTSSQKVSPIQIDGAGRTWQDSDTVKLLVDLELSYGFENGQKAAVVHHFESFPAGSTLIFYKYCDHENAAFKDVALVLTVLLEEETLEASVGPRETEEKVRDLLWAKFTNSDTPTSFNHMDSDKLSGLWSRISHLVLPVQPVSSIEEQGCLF
Chain of Pro-neuregulin-1, membrane-bound isoform (Homo sapiens) (Q02297 whole entry, looked up, the tested form may be a part, canonical isoform): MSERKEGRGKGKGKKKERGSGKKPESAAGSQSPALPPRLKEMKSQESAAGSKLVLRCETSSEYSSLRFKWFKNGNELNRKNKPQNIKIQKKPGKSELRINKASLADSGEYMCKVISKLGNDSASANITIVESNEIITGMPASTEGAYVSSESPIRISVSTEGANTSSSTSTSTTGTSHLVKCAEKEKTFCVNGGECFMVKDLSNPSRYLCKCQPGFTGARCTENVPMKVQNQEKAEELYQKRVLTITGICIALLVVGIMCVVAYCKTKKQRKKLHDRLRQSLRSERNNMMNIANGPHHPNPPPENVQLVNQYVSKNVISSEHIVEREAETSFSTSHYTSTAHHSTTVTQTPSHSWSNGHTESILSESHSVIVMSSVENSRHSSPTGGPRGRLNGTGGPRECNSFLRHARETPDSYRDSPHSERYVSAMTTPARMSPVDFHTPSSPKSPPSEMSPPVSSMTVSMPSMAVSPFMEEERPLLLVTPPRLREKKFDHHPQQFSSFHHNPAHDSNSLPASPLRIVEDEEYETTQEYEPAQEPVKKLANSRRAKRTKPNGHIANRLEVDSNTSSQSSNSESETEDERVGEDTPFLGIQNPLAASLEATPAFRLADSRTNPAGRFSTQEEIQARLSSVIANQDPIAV

With `O=C1c2ccccc2[C@](Cc2ccccc2I)(C(=O)NCc2ccccc2)[C@H](c2ccc(CO)cc2)N1Cc1ccccc1C(F)(F)F`, the composite z-score was 0.988 in assay [1]; 0.077 in [2]; -0.131 in assay [3]; -0.787 in assay [4]; -1.28 in [5]; 0.385 in assay [6]. For the same molecule, the composite z-score in assay [7] is -0.56; in assay [9] it was -0.318; in assay [10] it was -0.134; in assay [11] it was 1.27; in assay [15], 2.44; in assay [17] it was -0.0345. Also, the composite z-score in [18] is -1.05; in assay [19] it was -0.785; in assay [20], -0.179. Moreover, the z-score in assay [8] was -1.98 (inactive); in assay [12], 0.417 (inactive); in assay [13], -1.05 (inactive); in assay [14], 0.304 (inactive); in [16], 1.03 (inactive).

For `C=C(CCCC)/C(=C/C[C@H](OC(=O)c1ccncc1)c1cccc(OCCO)c1)c1cc(C(=O)OC)ccc1OC`, the composite z-score in assay [1] was -0.195; in [2], 0.422; in assay [3], 0.0346; in assay [4], 1.05; in [5], -0.0883; in assay [6], 0.0742. The composite z-score is 0.952 in assay [7]; 0.104 in assay [9]; 0.0854 in assay [10]; 1.4 in assay [11]; 1.23 in assay [15]; -0.174 in assay [17]. Moreover, the composite z-score is 1.08 in assay [18], 0.966 in assay [19] and -0.112 in [20]. Further, the z-score in assay [8] was 5.01 (inactive); in [12] it was 0.15 (inactive); in assay [13] it was -0.323 (inactive); in [14] it was 2.82 (inactive); in [16], 1.94 (inactive).

Take `COCCCNC(=O)[C@@]1(Sc2ccc(C)cc2)CC(=O)N(Cc2cc(C(F)(F)F)cc(C(F)(F)F)c2)[C@@H]1c1ccc(CO)cc1I`: the composite z-score is 1.12 in assay [1]; -0.181 in assay [2]; -0.147 in assay [3]; -0.811 in assay [4]; -1.43 in [5]; 2.17 in [6]. For the same molecule, the composite z-score in assay [7] was 1.35; in assay [9], -0.265; in [10], 1.67; in assay [11] it was -0.217; in [15] it was 1.46; in assay [17], -0.105. In addition, the composite z-score is -1.76 in assay [18], -0.973 in [19] and -0.288 in assay [20]. The z-score in assay [8] was -0.925 (inactive); in assay [12], -1.27 (inactive); in assay [13], -3.56 (inactive); in assay [14], 0.0085 (inactive); in assay [16], 0.486 (inactive).

Consider `COc1ccc([Si](C)(C)[C@H]2[C@H](CCO)O[C@@]3(C(=O)N(Cc4ccccc4)c4ccc(N5C(=O)c6cccc7cccc5c67)cc43)[C@@H]2C)cc1`, for which the composite z-score is 0.334 in [1]; -0.173 in [2]; -0.144 in assay [3]; 0.0626 in [4]; -0.0844 in assay [5]; 0.48 in assay [6]. For the same molecule, the composite z-score is 0.836 in assay [7]; -0.268 in assay [9]; 3.71 in [10]; 0.491 in [11]; 1.12 in [15]; -0.225 in [17]. Moreover, the figures for the composite z-score in assay [18], in assay [19] and in assay [20] were -0.453, -0.203 and -0.218, respectively. In addition, the z-score is -1.3 (inactive) in [8]; 1.05 (inactive) in [12]; 1.11 (inactive) in assay [13]; 33 (active) in [14]; 1.97 (inactive) in assay [16].

`CC(=O)NCCCC[C@@H]1NC(=O)[C@@H]2C[C@H](C(=O)NCc3ccc(F)cc3)[C@H](c3cccc(OCCO)c3)N2C1=O`: the composite z-score in [1] was 0.617; in assay [2] it was -0.0522; in assay [3], -0.0038; in [4] it was 0.107; in [5], -0.417; in assay [6], 1.39. Further, the composite z-score in assay [7] was 1.36; in assay [9] it was -0.205; in [10] it was -0.0237; in [11], 0.631; in [15], 2.43; in assay [17], 0.207. Also, the composite z-score in assay [18] is 0.584; in [19], -0.515; in assay [20] it was -0.0953. For the same molecule, the z-score is 0.967 (inactive) in assay [8]; 0.592 (inactive) in assay [12]; 0.16 (inactive) in assay [13]; 0.205 (inactive) in [14]; 0.496 (inactive) in assay [16].
